Laboratory results published in the supplement of paper PMC7156485.
± gives the standard deviation of the averaged measurements.

System: TDF
Experiment: cell number relative to DMSO (% of DMSO); higher = more cells (less growth inhibition / toxicity)
Conditions: concentration: 10 µM; 24 h
Summary of the method: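 After 24 h at 37 °C with compounds at 10 µM, in triplicate, HCC1569 and TDF cells were fixed with 3.7% formaldehyde. Immunostaining used a rabbit anti-H1.0 antibody and an AlexaFluor 647 secondary, with DAPI, and six fields per well were imaged at ×10. H1.0 nuclear intensity or cell number is presented as percent of the plate control, from the median of replicates, with HCC1569 values smoothed for positional effects.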
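Also: TDF denotes transformed human dermal fibroblasts of mesenchymal origin.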

Row | Compound | cell number
1 | O=C1NC(=O)C(=Cc2ccc3nccnc3c2)S1 [PI 3-Kg Inhibitor] | 110
2 | CC(=O)c1ccc2c(c1)[C@H](NC(=O)c1ccc(F)c(Cl)c1)[C@H](O)C(C)(C)O2 | 98
3 | Br.CN1C2CCC1CC(OC(=O)C(O)c1ccccc1)C2 (stereo not given) | 97.5
4 | COc1ccccc1N1CCN(CCCNc2cc(=O)n(C)c(=O)n2C)CC1.Cl [Urapidil hydrochloride] | 102
5 | COC(C)(C)CCCC(C)CC=CC(C)=CC(=O)O (stereo not given) [Methoprene acid] | 91.9
6 | CS(=O)(=O)O.Cc1c(O)cccc1C(=O)NC(CSc1ccccc1)C(O)CN1CC2CCCCC2CC1C(=O)NC(C)(C)C (stereo not given) [Nelfinavir mesylate] | 112
7 | CN(C)CCCOc1nn(Cc2ccccc2)c2ccccc12 [Benzydamine] | 83.7
8 | CC(N=C(NC#N)Nc1ccncc1)C(C)(C)C (stereo not given) [Pinacidil] | 107 ± 6.8
9 | COc1cc(-c2oc3cc(O)cc(O)c3c(=O)c2O)ccc1O [Isorhamnetine] | 97.1
10 | CCNC(=O)N1CCN(CCCC(c2ccc(F)cc2)c2ccc(F)cc2)CC1.Cl [Amperozide hydrochloride] | 95.8
11 | C=C(C)C1CCC2(C(=O)O)CCC3(C)C(CCC4C5(C)CCC(O)C(C)(C)C5CCC43C)C12 (stereo not given) [Betulinic acid] | 108
12 | CCCCCCCCCC(=O)NC(CN1CCOCC1)C(O)c1ccccc1.Cl (racemic) | 91.9
13 | CCCCCCCCCCCC=CCC=CCCCC(=O)O [5(Z), 8(Z)-Eicosadienoic acid] | 96.9
14 | NC(C(=O)O)C1CC1C(=O)O [(2S,1'S,2'S)-2-(carboxycyclopropyl)glycine] | 110
15 | Cc1ccc(Nc2nccc(N(C)c3ccc4c(C)n(C)nc4c3)n2)cc1S(N)(=O)=O [Pazopanib] | 100
16 | O=c1[nH]c(=O)n(C2CC(O)C(CO)O2)cc1I (stereo not given) [Idoxuridine] | 100
17 | COc1cc(C=Cc2ccccc2)oc(=O)c1 [5,6-Dehydrokawain] | 97.5
18 | CN(C)CCC(c1ccc(Cl)cc1)c1ccccn1 (stereo not given) [Chlorpheniramine] | 98.1
19 | Cl.NCCc1ccc(O)c(O)c1 [Dopamine hydrochloride] | 100
20 | CS(=O)(=O)O.Cc1ccc(N(CC2=NCCN2)c2cccc(O)c2)cc1 [Phentolamine mesylate] | 105

Row | Compound | cell number
21 | COc1cc(Br)c(Nc2nc(-c3c(C)nc4ncccn34)cs2)c(Br)c1 | 53.8
22 | COC(=O)C1C2CC3c4[nH]c5cc(OC)ccc5c4CCN3CC2CC(OC(=O)c2cc(OC)c(OC)c(OC)c2)C1OC (stereo not given) [Reserpine] | 86.3
23 | O=c1[nH]ccc2c(O)cccc12 [1,5-Isoquinolinediol] | 97.2
24 | C[N+](C)(C)CCO.[Cl-] [2-hydroxy-N,N,N-trimethylethanaminium chloride] | 107
25 | CCC(CCC(C)C1CCC2C3CC=C4CC(O)CCC4(C)C3CCC12C)C(C)C (stereo not given) | 92.5
26 | CCCCCCCCC(O)C=CC=CC=CC(O)CCCC(=O)O (stereo not given) [Leukotriene B3] | 93.8
27 | COC(=O)C(N)Cc1ccc(Cl)cc1.Cl (racemic) [DL-p-Chlorophenylalanine methyl ester hydrochloride] | 92.3
28 | O=[N+]([O-])c1cccc2c(Br)[nH]nc12 [3-Bromo-7-nitroindazole] | 113
29 | CCOC(=O)CN1C(=O)c2ccc3c4c(ccc(c24)C1=O)C(=O)N(CC(=O)OCC)C3=O | 105
30 | CCCCCC=CCC(O)C=CC=CCCC(=O)O [Tetranor-12(R)-HETE] | 93.9
31 | COc1cc2nc(N(C)CCCNC(=O)C3CCCO3)nc(N)c2cc1OC (stereo not given) [Alfuzosin] | 96.5
32 | Cl.NC(N)=NC(N)=Nc1cccc(Cl)c1 [1-(m-Chlorophenyl)-biguanide hydrochloride] | 97.2
33 | COc1ccc2c(c1)c(CC(=O)OCC(=O)O)c(C)n2C(=O)c1ccc(Cl)cc1 [Acemetacin] | 94.4
34 | O=C(O)CCc1nc(-c2ccccc2)c(-c2ccccc2)o1 [Oxaprozin] | 101
35 | O=c1cc(-c2ccc(O)cc2)oc2cc(O)cc(O)c12 [Apigenin] | 104 ± 3.7
36 | OCCn1cc(-c2cnc3nnn(Cc4ccc5ncccc5c4)c3n2)cn1 | 98.7
37 | CC1(COc2ccc(CC3SC(=O)NC3=O)cc2)CCCCC1 (stereo not given) [Ciglitizone] | 105
38 | COc1cc2ncnc(Nc3cccc(Cl)c3)c2cc1OC [Tyrphostin AG 1478] | 94.6
39 | NC(=O)Nc1sc(-c2ccc(F)cc2)cc1C(N)=O [IKK-2 Inhibitor IV] | 103
40 | Cl.O.O=C(O)CN(CCN(CC(=O)O)Cc1ccccc1O)Cc1ccccc1O | 98.8
